MazEF act – activators of E. coli MazEF toxin-antitoxin RNase, primary screen, biochemical, fluorescence, uHTS; FAM/BHQ RNA-DNA oligo cleavage fluorescence, 5 h; Endoribonuclease toxin MazF (Escherichia coli (strain K12)), P0AE70; 350,000 tested, 0.32% active; activation, % at 20 µM; in the data active means activation above about 50%
Target sequence (P0AE70 whole entry, looked up): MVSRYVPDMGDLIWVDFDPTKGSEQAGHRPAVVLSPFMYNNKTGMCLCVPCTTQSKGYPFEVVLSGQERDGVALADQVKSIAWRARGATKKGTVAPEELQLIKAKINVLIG
BoNT-A LC inh2 – BoNT/A light chain protease inhibitors, primary screen, biochemical, flow cytometry, MLPCN library; Botulinum neurotoxin type A light chain protease (Clostridium botulinum A str. ATCC 3502); AID 588499, 2011; inhibition, % at 10 µM; multiplex microsphere protease substrate cleavage; 360,000 tested, 0.17% active
Autofluor counter – counter-screen for toxin protease inhibitors: compound fluorescence; compound autofluorescence counterscreen, microsphere flow cytometry; hits give high values; fluorescence intensity (test concentration not listed); 360,000 tested, 3.1% active; in the data active means fluorescence intensity above about 16000; inconclusive means no clear call, values can overlap the other calls
BoNT-F LC inh – BoNT/F light chain protease inhibitors, primary screen, biochemical, flow cytometry, MLPCN library | Botulinum neurotoxin type F light chain protease (Clostridium botulinum) | Multiplex microsphere protease cleavage assay | inhibition, % at 10 µM | 360,000 tested, 0.22% active | AID 588497, 2011; in the data active means inhibition above about 35%, passing the limit was not always enough; inconclusive means no clear call, values can overlap the other calls
Anthrax LF inh2 – Bacillus anthracis LF protease inhibitors, primary screen, biochemical, multiplex microsphere, MLPCN library; Lethal factor (Bacillus anthracis), P15917; multiplex microsphere protease cleavage assay; inhibition, % at 10 µM; 360,000 tested, 0.12% active; AID 588501, 2011
BH1578 lux ind – inducers of Vibrio cholerae quorum light production without autoinducers, primary screen, BH1578 luxS cqsA deficient, single point; V. cholerae BH1578 lux reporter, luminescence, 6 h; 350,000 tested, 0.16% active; AID 588436, 2011; activation, % at 18.7 µM; in the data active means activation mostly above about 9.7%, no sharp cut-off; inconclusive means no clear call, values can overlap the other calls; inactive means mostly below about 3.7%
Numbers stand for hits; - = inactive; ? = inconclusive; . = no result given. Most compounds without a hit are left out; they make up all but 3.9% or so of the library. Unless noted, no stated cut-off is given here; in the data, active means inhibition above about 30%; inconclusive means no clear call, values can overlap the other calls; inactive means below that.

SMILES	MazEF act	BoNT-A LC inh2	Autofluor counter	BoNT-F LC inh	Anthrax LF inh2	BH1578 lux ind
Cc1ccc(S(=O)(=O)N/N=C/c2cccc3nccnc23)cc1	-	-	-	-	-	-
CCCC(=O)Nc1ccc(C(=O)N/N=C/c2cccnc2)cc1	-	?	23205	-	-	-
COc1cc(NC(=O)c2ccco2)c(OC)cc1NC(=O)CSc1nnc(-c2cccs2)n1C	-	-	22652	-	-	-
Cc1ccc(N2CC(C(=O)Nc3ccccc3C(=O)NC3CCCCC3)CC2=O)cc1C (stereo not given)	-	?	22887	-	-	-
CCCCc1ccc(-c2csc(/C(C#N)=C/c3ccco3)n2)cc1	-	-	-	-	-	-
CCc1ccccc1NC(=S)N(CCN1CCOCC1)Cc1ccccc1F	-	-	-	-	-	-
O=C(O)C(Cc1ccccc1-c1ccccc1)C(=O)O	-	-	-	-	-	-
CCOc1ccc(C(=O)Nc2cnn(Cc3ccc(Cl)c(Cl)c3)c2)cc1	-	-	16229	-	-	-
Oc1ccccc1Nc1nc(NCc2ccccc2)c2ccccc2n1	57.0	-	-	-	-	-
CCCCN1C(=O)/C(=C2/Sc3ccc(OC)cc3N2CC)SC1=S	71	-	-	?	-	-
COc1cccc(-c2ccc3nccn3c2)c1	.	-	-	-	-	-
Cc1cc(C=C(C#N)C#N)ccc1N1CCCC1	-	50.2	-	-	-	-
Cc1cc(NC(=O)Cn2nnc3sc4c(c3c2=O)CCCC4)no1	-	-	17027	-	-	-
CC(C)OCCCNC(=O)c1cn(C)c2ccc(S(=O)(=O)N(C)C3CCCCC3)cc2c1=O	-	-	-	-	-	-
c1cnc2nc(-c3ccc4c(c3)OCO4)cn2c1	-	-	-	-	-	-
O=C(CCN1C(=O)/C(=C\C=C\c2ccccc2)SC1=S)Nc1ccc(C(=O)O)cc1	-	-	-	-	-	-
O=C(Nc1cccc(-c2nc3ccccc3s2)c1)c1ccc2c(c1)OCO2	-	-	-	-	-	-
Cc1cc(C)c(C)c(S(=O)(=O)N2CCN(C(=O)c3cc(S(=O)(=O)N4CCOCC4)ccc3F)CC2)c1C	-	-	-	-	-	-
O=C(CCN1C(=O)/C(=C/c2ccccc2)SC1=S)NNC(=O)c1ccncc1	135	-	-	-	-	-
CSc1nsc(SC)c1NC(=O)OCC1CCCO1 (stereo not given)	-	-	21471	-	-	-
N=c1c2c(n(Cc3ccc(Cl)cc3)c3c1CCC3)CCC2	-	-	20485	-	-	-
COc1ccc(NC(=O)COC(=O)/C=C/c2cnc3ccccc3n2)cc1	-	-	-	-	-	-
CC1(C(=O)Nc2ccc3c(c2)OCCO3)CCN1C(=O)C1(c2ccc(Cl)cc2)CC1 (stereo not given)	.	-	-	-	-	-
Cc1ccc(C2CC(=O)NC(SCC(=O)Nc3nccs3)=C2C#N)cc1 (stereo not given)	-	-	-	-	-	25
COc1ccc2c(c1)c1nc3ccccc3nc1n2CC(=O)OC(C)C	369.9	-	-	-	-	-
SMILES	MazEF act	BoNT-A LC inh2	Autofluor counter	BoNT-F LC inh	Anthrax LF inh2	BH1578 lux ind
CCCCc1ccc(-c2csc(/C(C#N)=C\c3ccc(C)o3)n2)cc1	-	-	22503	-	-	-
COc1ccc(-n2c(/C=C(\C)O)nc(=O)c3c(C)cc(C)nc32)cc1	-	-	22184	-	-	-
Clc1ccccc1CN1CCN(c2ccccc2)CC1	-	-	-	-	-	-
O=C(CSc1nnc(-c2ccccc2)c(-c2ccccc2)n1)Nc1ccc(Br)cn1	-	-	-	-	-	-
O=C(NNC(=O)c1ccccc1F)c1cccc(Cl)c1	-	-	25813	-	-	-
Cc1cc(C(=O)N2CCN(S(=O)(=O)c3ccccc3F)CC2)c(C)o1	-	-	-	-	-	-
CCOC(=O)c1cc2occc2n1Cc1ccc(F)cc1	-	-	-	-	-	-
O=C(Nc1ccon1)c1ccc(Cl)s1	-	?	17115	-	-	-
COCCNC(=S)NNc1cccc(C(=O)O)c1	-	-	-	-	-	-
CCCCN(C(=O)NC(=O)Nc1ccccc1OCC)S(C)(=O)=O	-	-	-	-	-	38
CC(Oc1ccccc1)c1ccnn1S(=O)(=O)c1ccccc1 (stereo not given)	-	-	-	-	-	-
O=C(Cn1nc(-c2ccccc2)ccc1=O)Nc1ccc(N2CCN(C(=O)c3ccccc3)CC2)cc1	-	-	22910	-	-	-
O=C(NC(=S)NNC(=O)c1cccs1)c1ccco1	-	-	23561	-	-	-
CCC(C(=O)NN1C(=O)c2ccccc2C1=O)c1ccccc1 (stereo not given)	-	-	-	-	-	-
COc1ccc2occ(C(=O)c3cccs3)c2c1	-	-	24929	-	-	-
Cc1ccc(-n2c(SCc3ccc([N+](=O)[O-])cc3)nc3ccccc3c2=O)cc1	-	-	20811	-	-	-
C=CCn1c(O)c(C(CC)=Nc2ccc(N(CC)CC)cc2)c(=O)[nH]c1=O	-	-	21974	-	-	-
COc1ccccc1C(=O)NC(CCSC)C(=O)NCC(c1ccco1)N(C)C (stereo not given)	-	-	21152	-	-	-
CCOC(=O)c1cnc(NCc2ccccc2)nc1C	-	-	16359	-	-	-
CC(C(=O)N1CCc2ccccc21)N1CCN(c2cccc(C(F)(F)F)c2)CC1 (stereo not given)	-	-	-	-	-	-
COc1ccccc1OC(C)c1nnc(SCC(=O)Nc2c(C)n(C)n(-c3ccccc3)c2=O)n1-c1ccccc1 (stereo not given)	-	-	21279	-	-	-
CCN1/C(=C2/SC(=S)N(NC(C)=O)C2=O)Sc2ccc(OC)cc21	-	-	-	?	-	-
CCOC(=O)c1ccc(COC(=O)c2ccc3c(c2)-c2ccccc2C3=O)cc1	-	-	-	-	-	-
Cc1ccc2c(c1)c1c3n2CCCN(Cc2ccccc2)C3CCC1 (stereo not given)	-	?	16950	-	-	-
CC(C)(C)c1ccc(-c2nnc(SCC(=O)O)n2N)cc1	-	-	22213	-	-	-
COc1ccc(CNCCNC(=O)c2nonc2N)cc1OC	-	-	?	?	-	-
CCOc1ccc(N/C=C/C(=O)c2ccc(OC)cc2)c([N+](=O)[O-])c1	91	-	-	-	-	-

Bioassay records as filed in PubChem BioAssay.
